# Test results as given in PubChem BioAssay AID651636 (Sanford-Burnham Center for Chemical Genomics, 2012).
# Among all 360,000 compounds or so, about 3,000 (0.83%) were called active. The sample holds actives, similar compounds and a random draw of the others, so the mix is not that of the screen. Values without a mark were called inactive. No stated cut-off is given here; in the data, active means inhibition above about 38%; inactive means the rest.
# Molecular target: G-protein coupled receptor 183 (Homo sapiens) (UniProt P32249)
# Sequence (P32249 whole entry, looked up, the tested form may be a part): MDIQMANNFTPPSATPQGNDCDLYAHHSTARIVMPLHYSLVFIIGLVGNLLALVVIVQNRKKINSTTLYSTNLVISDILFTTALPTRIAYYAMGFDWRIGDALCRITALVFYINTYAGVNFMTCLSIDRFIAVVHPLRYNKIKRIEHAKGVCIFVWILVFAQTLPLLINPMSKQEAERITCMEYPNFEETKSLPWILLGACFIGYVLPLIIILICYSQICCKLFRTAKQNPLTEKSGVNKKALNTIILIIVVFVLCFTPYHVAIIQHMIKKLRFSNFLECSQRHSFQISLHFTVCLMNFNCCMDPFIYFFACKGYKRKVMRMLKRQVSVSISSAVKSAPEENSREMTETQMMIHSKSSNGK
# Assay: blockers of oxysterol-driven EBI2 arrestin signaling – cell-based, luminescence, 7a,25-OHC stimulation, uHTS, primary screen (AID 651636);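 further: enzyme fragment complementation signal reports receptor beta-arrestin coupling in cells; 0% = agonist plus DMSO wells and 100% = wells without agonist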
# Details: EBI2 beta-arrestin recruitment, 7a,25-OHC stimulated, at 5 µM, stronger effect = higher value
row,Compound,inhibition
1,CC(=O)c1nn(-c2ccc(C)cc2)cc1C(=O)c1cccc(Br)c1,46.1% (active)
2,CN(O)C(=S)c1ccccc1,43% (active)
3,CCOC(=O)N1CCN(S(=O)(=O)c2ccc(Br)cc2)CC1,8.56%
4,Cc1ccccc1N1CC(C(=O)Nc2ccc(S(=O)(=O)N3CCCC3)cc2)CC1=O (stereo not given),7.48%
5,CC(=O)c1ccc(NC(=S)N(Cc2ccccc2)C(C)C2CC2)cc1 (stereo not given),-3.28%
6,Cc1ccc(S(=O)(=O)NC2(C(F)(F)F)NC(=O)N(CCc3ccccc3)C2=O)cc1 (stereo not given),-2.6%
7,CCN(CC)CCNc1nc(-c2ccc(OC(F)F)cc2)c(C)s1,7.54%
8,COc1cccc(-c2cc(C(=O)N3CCN(c4ccccc4OC)CC3)no2)c1,56.8% (active)
9,CCCCC/C=C/C1=CC(=O)C[C@H](c2ccc(Cl)cc2)C1,4.95%
10,COc1ccc(NC(=O)N2CCC(Cc3ccccc3)CC2)cc1,65.5% (active)
11,CCN(CC)c1ccc(/C=N/Nc2nc(C)cc(C)n2)c(O)c1,42.4% (active)
12,O=C(NCCC1CCCCN1S(=O)(=O)c1ccc(Cl)cc1)C(=O)NCc1ccco1 (stereo not given),2.6%
13,CC(=O)C[C@@H]1OC[C@H](CO)N1S(=O)(=O)c1ccc(C)cc1,3.35%
14,Cc1ccc(S(=O)(=O)N2[C@@H](Cc3ccccc3)CO[C@H]2CC(=O)OCc2ccccc2)cc1,23%
15,Cc1nc(NC(=O)C2CCCCC2)sc1C,-5.16%
16,Cc1cccc(N=C2NC(=O)/C(=C/c3cn(C)c4ccccc34)S2)c1,45% (active)
17,CCN(CC)S(=O)(=O)c1cccc(C(=O)NCC(=O)OCC(=O)NCc2ccccc2)c1,-10.4%
18,COc1cccc(CNC(=O)C2CCN(S(=O)(=O)c3cccc4cccnc34)CC2)c1,-6.22%
19,Cc1ccc(CN2CC(C(=O)N3CCN(S(=O)(=O)c4ccccc4)CC3)CC2=O)cc1 (stereo not given),3.15%
20,O=c1oc2ccccc2cc1-c1cn(-c2ccccc2)c(=S)[nH]1,-9.67%
21,COc1ccc(O)c(/C=N/N=C/c2cccc([N+](=O)[O-])c2)c1,1.28%
22,Cc1ccc(OCCNC(=O)CCNS(=O)(=O)c2ccc(Br)cc2)cc1,45.9% (active)
23,CC(C)(C)C(=O)Nc1cccc(-c2ccc[nH]2)n1,-1.86%
24,O=C(NCc1ccc(Cl)cc1)C(=O)NCC1CCCN1S(=O)(=O)c1cccs1 (stereo not given),-11.1%
25,COc1cccc(NC(=O)Cn2c3ccccc3c3nc4n(c(=O)c32)CCS4)c1,62% (active)
26,O=S(=O)(Nc1cccc(-n2cnnn2)c1)c1cnc(Cl)c(Cl)c1,-8.42%
27,O=C1/C(=C\c2ccc(O)cc2)CCC1CNc1ccc(Cl)cc1 (stereo not given),20.4%
28,COC(=O)c1ccc(CN(c2ccccc2OC)S(=O)(=O)c2cccs2)o1,7.2%

row,Compound,inhibition
1,Cc1cc(C)cc(N(CC(=O)NCCSCc2ccco2)S(C)(=O)=O)c1,3.14%
2,O=C(Nc1ncc2c(n1)CC(c1ccco1)CC2=O)c1ccc(Cl)cc1 (stereo not given),41.8% (active)
3,CCCCOCCCNC(=O)C[C@@H]1C[C@@]2(C(=O)OCC)CCCC=C2N(CCC2=CCCCC2)C1=O,1.45%
4,CC[n+]1c(C)n(-c2ccccc2)c2ccc(NC(C)=O)cc21,3.98%
5,CCCCN1CC(CO)Oc2cccc(F)c2S1(=O)=O (stereo not given),-9.52%
6,O=C(NCCCc1ccccc1)C1CCC(=O)N(CCc2ccc(Cl)cc2)C1 (stereo not given),63.7% (active)
7,CCc1ccccc1NC(=O)NCCN1CCCCC1,4.39%
8,COc1ccc(CCNC(=O)CN(c2ccccc2)S(=O)(=O)c2ccccc2)cc1,-2.04%
9,O/N=C(\c1ccc2c(c1)OCCO2)C1CCCCC1,4.5%
10,CCOC(=O)[C@]12CCCC=C1N(CCC1=CCCCC1)C(=O)[C@H](CC(=O)N1CCSCC1)C2,7.49%
11,Cc1ccc(NC(=O)C(C)Sc2nnc(C3CC3)n2C2CC2)cc1S(=O)(=O)N1CCOCC1 (stereo not given),6.91%
12,Cc1ccc([N+](=O)[O-])cc1S(=O)(=O)N1CCCN(C)CC1,-7.92%
13,CCCc1ccc(OCC(O)CN2CCN(C(=O)OCC)CC2)cc1 (stereo not given),22.6%
14,Cc1nn(C)cc1/C=C1\CCC/C(=C\c2cn(C)nc2C)C1=O,6.14%
15,CN1CCN(c2ccccc2NC(=O)COc2ccc(C3CCCCC3)cc2)CC1,22.8%
16,Cc1ccc(S(=O)(=O)N2CCN(C(=O)COC(=O)c3c(C)cc(C)cc3C)CC2)c(C)c1,3.87%
17,O=C(CCc1ccccc1)NNC(=O)COc1ccc(Cl)cc1,38.4% (active)
18,Cc1cccn2c(=O)nc(SCC(=O)NCc3ccccc3Cl)nc12,-6.29%
19,O=C(Nc1ncc2c(n1)-c1ccccc1OC2)c1ccc(Cl)cc1,9.5%
20,COc1ccccc1C(=O)N1C(CC(=O)Nc2ccccc2C)C(=O)NC2CCCCC21 (stereo not given),3.5%
21,C=CC[C@H](CC(=O)N(CCO)Cc1ccccc1)C(=O)N[C@@H](COC(=O)[C@@H](CC=C)Cc1ccc(F)cc1)Cc1ccccc1,27%
22,c1ccc(C[C@H]2CNCCN2CCC23CC4CC(CC(C4)C2)C3)cc1,-9.28%
23,OCCC#Cc1ccc(N2C(c3ccsc3)=Cc3ccc(F)cc3C2c2c[nH]c3ccccc23)cc1 (stereo not given),10.6%
24,CCN1CCN(C(=O)N(Cc2ccc(Cl)cc2)S(=O)(=O)c2ccc(C)cc2)CC1,-6.18%
25,Cc1cnc(CN(C)C(=O)CC2C(=O)NCCN2Cc2cccc(F)c2F)[nH]1 (stereo not given),-7.04%
26,CC(Sc1nncn1C)C(=O)Nc1ccccc1-c1ccccc1 (stereo not given),-4.03%
27,C=CCNc1nc(N)c(C(=C(C#N)C#N)c2ccccc2)s1,-6.63%
